Results published in PubChem BioAssay.
The source made the active and inactive calls.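 The calls were made as follows, unless noted: active = fluorescence slope after compound addition differing from the mean of all screened samples at 99.7% confidence, in either direction; inactive = the rest.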

How the values were obtained:
[1] = inhibitors of TNFa-induced NFkB p65 translocation, primary screen, imaging, HUVEC, MLSMR starter and 10KST1 sets (AID 438;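 active = inhibition above 20% together with a positive visual image hit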;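 also: compound added about 3h40 before a 20 min TNFalpha stimulation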;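 as to inhibition: signal is the nuclear over cytoplasmic p65 intensity ratio per well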); settings: HUVEC TNFa-induced p65 nuclear translocation; cell count: measured here: nuclei count (cytotoxicity indicator), at 2.08 µM; inhibition: at 2 µM, stronger effect = higher value, 0% TNFa-plus-vehicle, 100% no-TNFa wells
[2] = endothelial E-selectin expression blockers – imaging, HUVEC, immunofluorescence, MLSMR starter and 10KST1 sets, primary screen (AID 487;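 active = visually confirmed hit in the image check and inhibition above 20%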;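 as to inhibition: signal is fraction of cell area covered by stained E-selectin grains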;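 as to nuclei count: 100% = median nuclei count of all wells on the same plate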); settings: HUVEC TNFalpha-induced E-selectin immunofluorescence imaging, at 2 µM; inhibition: stronger effect = higher value; nuclei count: measured here: cell number, toxicity
[3] = Primary imaging screen for DUSP6 inhibitors that restore phospho-Erk in transfected HeLa cells, chemical complementation (AID 609;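 active = compounds giving at least 50% inhibition in the cell-based MKP-3 phosphatase rescue imaging test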;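 as to inhibition: phospho-Erk level distribution per well compared with pooled transfected vehicle control wells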); settings: HeLa MKP-3 transfected, phospho-Erk imaging KS statistic, at 10 µM, cells stimulated with TPA for 15 min
[4] = molecular target: Dual specificity protein phosphatase 6 (Homo sapiens) (UniProt Q16828); assay: as above; settings: HeLa MKP-3 transfected, phospho-Erk imaging KS statistic; at 10 µM; stronger effect = higher value; cells stimulated with TPA for 15 min
[5] = molecular target: Voltage-gated potassium channel subunit beta-2 (Rattus norvegicus) (UniProt P62483); assay: inhibitors of rat Kvbeta2 reductase activity – biochemical, NADPH fluorescence, primary screen (AID 622;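 active = fluorescence slope higher than the sample average by over 3 SD, cut at about -0.22 in these data, passing the limit was not always enough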;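 also: slope of raw intensity against log time taken from 70 to 1610 s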); settings: recombinant KvBeta, 4-cyanobenzaldehyde reduction, at 10 µM, stronger effect = higher value
[6] = molecular target: Voltage-gated potassium channel subunit beta-2 (Rattus norvegicus) (UniProt P62483); assay: enhancers of rat Kvbeta2 NADPH turnover – biochemical, NADPH fluorescence, primary screen (AID 623;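 active = NADPH fluorescence slope more negative than the mean of all samples by about 3 SD, 99.7% confidence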;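 also: fluorescence intensity change per second fitted from 20 to 320 s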); settings: Recombinant KvBeta, NADPH fluorescence decrease slope, 10 min; at 10 µM; stronger effect = lower value
[7] = molecular target: Alpha-2C adrenergic receptor (Homo sapiens) (UniProt P18825); assay: compounds altering alpha2C-coupled GIRK flux – cell-based, HEK293 alpha2C/GIRK1/2, thallium flux, primary screen (AID 624); settings: thallium flux BTC fluorescence, at 10 µM, actives lie on both sides;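 also: slope of fluorescence ratio to pre-addition baseline per second over 15 to 24 s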
[8] = loss of swimming-algae plug formation – whole organism, Chlamydomonas reinhardtii, WT vs cilia-less mutant, absorbance, 96-well, primary screen (AID 463189;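 active = inhibition at or above 50% relative to wild type and mutant plate controls; inactive = inhibition below 50%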;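 also: 0% = wild type cc124 cells in DMSO and 100% = ciliumless bld1 mutant cells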); settings: Chlamydomonas reinhardtii gravitaxis, OD600 absorbance, 2 days; at 10 µM; stronger effect = higher value
[9] = measured here: cell density z-score
[10] = measured here: nuclear c-Myc green intensity z-score
[11] = measured here: nuclear pErk red intensity z-score, stronger effect = higher value

Sequence of Alpha-2C adrenergic receptor (Homo sapiens) (P18825 whole entry, looked up): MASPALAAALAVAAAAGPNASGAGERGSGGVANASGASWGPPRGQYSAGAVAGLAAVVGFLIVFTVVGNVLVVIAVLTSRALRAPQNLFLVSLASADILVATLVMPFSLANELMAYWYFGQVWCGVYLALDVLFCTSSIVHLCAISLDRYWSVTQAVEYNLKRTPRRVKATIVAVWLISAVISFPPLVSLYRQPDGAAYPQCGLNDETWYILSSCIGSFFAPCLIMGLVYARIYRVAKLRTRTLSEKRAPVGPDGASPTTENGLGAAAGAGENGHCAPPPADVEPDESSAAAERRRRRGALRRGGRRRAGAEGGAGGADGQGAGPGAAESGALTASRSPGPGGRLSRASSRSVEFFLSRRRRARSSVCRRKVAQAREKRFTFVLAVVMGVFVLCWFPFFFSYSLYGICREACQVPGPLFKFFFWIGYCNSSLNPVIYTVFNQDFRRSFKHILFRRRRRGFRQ
Sequence of Dual specificity protein phosphatase 6 (Homo sapiens) (Q16828 whole entry, looked up): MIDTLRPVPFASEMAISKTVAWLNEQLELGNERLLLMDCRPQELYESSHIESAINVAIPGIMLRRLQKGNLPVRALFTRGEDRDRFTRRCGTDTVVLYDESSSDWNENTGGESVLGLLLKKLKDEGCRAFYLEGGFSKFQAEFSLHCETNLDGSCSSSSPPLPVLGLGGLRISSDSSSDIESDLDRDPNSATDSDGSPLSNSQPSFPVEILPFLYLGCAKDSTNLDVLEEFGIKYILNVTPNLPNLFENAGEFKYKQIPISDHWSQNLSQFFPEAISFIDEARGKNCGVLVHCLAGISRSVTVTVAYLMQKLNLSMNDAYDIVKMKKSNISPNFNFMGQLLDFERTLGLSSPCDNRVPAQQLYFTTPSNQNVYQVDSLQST
Sequence of Voltage-gated potassium channel subunit beta-2 (Rattus norvegicus) (P62483 whole entry, looked up): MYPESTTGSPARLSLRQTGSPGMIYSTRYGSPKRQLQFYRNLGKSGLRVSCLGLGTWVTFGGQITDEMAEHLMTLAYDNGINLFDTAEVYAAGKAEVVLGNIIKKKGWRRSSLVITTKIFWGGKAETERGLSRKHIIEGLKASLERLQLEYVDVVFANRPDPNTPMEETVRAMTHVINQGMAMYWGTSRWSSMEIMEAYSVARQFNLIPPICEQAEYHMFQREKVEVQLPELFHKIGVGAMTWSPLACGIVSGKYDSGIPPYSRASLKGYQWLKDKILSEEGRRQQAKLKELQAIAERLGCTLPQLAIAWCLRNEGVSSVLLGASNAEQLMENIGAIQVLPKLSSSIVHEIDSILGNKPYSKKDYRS

SMILES	cell count [1]	inhibition [1]	inhibition [2]	nuclei count [2]	z-score [3, 9]	z-score [3, 10]	z-score [3, 11]	inhibition [4]	fluorescence slope [5]	NADPH fluorescence slope [6]	slope [7]	inhibition [8]
COc1cccc(-c2nc(NC(C)C)c3ccccc3n2)c1O	342	-2.3% (inactive)	-37.3% (inactive)	152%	-0.0785	0.53	0.295	1.6e-07% (inactive)	-0.436 (inactive)	-0.000146 (inactive)	0.00488 (inactive)	75.4% (active)
COc1ccc(C(=O)Cn2c(Br)nc3c2c(=O)n(C)c(=O)n3C)cc1OC	296	-12.5% (inactive)	28.7% (inactive)	116%	-1.61	0.384	-0.0762	-1.75% (inactive)	-0.471 (inactive)	-1.3e-05 (inactive)	0.00557 (inactive)	-16.3% (inactive)
Oc1ccccc1-c1nc(NCCN2CCOCC2)c2ccccc2n1	268	-6.5% (inactive)	14.7% (inactive)	96.7%	0.138	3.56	-0.549	1.6e-07% (inactive)	-0.423 (inactive)	-3.4e-05 (inactive)	0.00504 (inactive)	62.5% (active)
Cc1ccc2nc(NCc3ccccc3)[nH]c2c1	360	-2.3% (inactive)	-217% (inactive)	171%	-0.018	-0.878	0.83	-14% (inactive)	-0.447 (inactive)	-0.00018 (inactive)	0.00328 (inactive)	24.8% (inactive)
O=c1[nH]c(-c2ccccn2)nc2ccccc12	336	-9% (inactive)	-102% (inactive)	126%	0.0403	0.157	-1.25	1.48% (inactive)	-0.555 (inactive)	-4.4e-05 (inactive)	0.00479 (inactive)	34.7% (inactive)
COc1ccccc1N(Cc1cc2cccc(C)c2[nH]c1=O)C(=O)C(C)C	355	-9.7% (inactive)	-118% (inactive)	171%	1.34	-1.06	-1.74	43.8% (inactive)	-0.449 (inactive)	-0.000154 (inactive)	0.00657 (inactive)	28.4% (inactive)
Cc1ccc2cc(CN(C(=O)c3ccco3)c3ccccc3)c(=O)[nH]c2c1	312	-4.2% (inactive)	-134% (inactive)	163%	1.52	-0.685	-0.563	19.3% (inactive)	-0.412 (inactive)	-4.7e-05 (inactive)	0.0072 (inactive)	33.7% (inactive)
O=C1C2ON(c3ccccc3)C(c3ccncc3)C2C(=O)N1c1ccc(Br)cc1 (stereo not given)	360	-2.3% (inactive)	-22.2% (inactive)	148%	-0.515	-1.17	-0.44	12.3% (inactive)	-0.414 (inactive)	-0.000135 (inactive)	0.00415 (inactive)	24.8% (inactive)
CCC1CCCCN1c1nc(-c2cccc(OC)c2O)nc2ccccc12 (stereo not given)	322	0.9% (inactive)	-128% (inactive)	154%	-0.599	0.187	0.757	-8.76% (inactive)	-0.454 (inactive)	-0.000132 (inactive)	0.00525 (inactive)	3.59% (inactive)
COCCCNc1nc(-c2ccncc2)nc2ccccc12	419	1.9% (inactive)	-227% (inactive)	126%	1.01	-0.929	-0.825	18.2% (inactive)	-0.514 (inactive)	-8.3e-05 (inactive)	0.00557 (inactive)	138% (active)
COC(=O)C1=C(C)N=C2SC(C)C(=O)N2C1c1cccs1 (stereo not given)	366	3.7% (inactive)	-39.6% (inactive)	142%	1.89	-0.39	-0.931	22.8% (inactive)	-0.426 (inactive)	-0.000101 (inactive)	0.00597 (inactive)	14.7% (inactive)
COc1cccc(-c2nc(NCCN3CCOCC3)c3ccccc3n2)c1O	355	-7.9% (inactive)	21.8% (inactive)	164%	-0.211	-0.437	-0.66	21% (inactive)	-0.395 (inactive)	-0.00024 (inactive)	0.00346 (inactive)	95% (active)
Cc1cc(N2C(=O)C(=O)/C(=C(/O)c3ccccc3)C2c2cccc(Br)c2)no1 (stereo not given)	298	-10.2% (inactive)	-43.8% (inactive)	93.2%	0.294	-0.11	0.565	1.6e-07% (inactive)	-0.473 (inactive)	-3.5e-05 (inactive)	0.00638 (inactive)	-10.3% (inactive)
COC(=O)c1ccc(C2/C(=C(/O)c3ccc(OC)cc3)C(=O)C(=O)N2c2cc(C)on2)cc1 (stereo not given)	311	-11.6% (inactive)	-76.7% (inactive)	138%	0.558	-1.16	-1.06	1.6e-07% (inactive)	-0.466 (inactive)	-5.4e-05 (inactive)	0.00772 (inactive)	-6.24% (inactive)
C=CCNc1nc(-c2cccc(OC)c2O)nc2ccccc12	347	5.6% (inactive)	-92.9% (inactive)	101%	-0.736	0.355	1.19	7.01% (inactive)	-0.415 (inactive)	-0.000104 (inactive)	0.00503 (inactive)	1.52% (inactive)
